According to the supplement of paper PMC9023506:
Counter-ions that a name gives are not always drawn.

tested on: Danio rerio larvae (5 dpf); assay: startle response to 20-s acoustic pulses, difference vs DMSO (percentage points (treated minus DMSO)); higher = more of the behaviour than the DMSO vehicle control; conditions: 10 µM; exposure time: 3 h pre-incubation + 3 h imaging
Experimental: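 5-dpf wild-type zebrafish larvae were imaged in 96-well plates. They were treated with 190 Tocris FDA-approved drugs at 10 µM (1 µl/ml DMSO) for 3 h before and 3 h during imaging at 28.5 °C, 48 larvae per drug. Automated image analysis gave % time moving and optomotor responses. Values are drug group mean minus DMSO vehicle mean (n=844), in percentage points, for 10 behaviours.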

SMILES	startle response to 20-s acoustic pulses
Cn1cnc([N+](=O)[O-])c1Sc1ncnc2[nH]cnc12 [Azathioprine]	-1.29
CN(C)CCC[C@@]1(c2ccc(F)cc2)OCc2cc(C#N)ccc21 [Escitalopram oxalate]	-6.28
CN[C@H]1CC[C@@H](c2ccc(Cl)c(Cl)c2)c2ccccc21 [Sertraline hydrochloride]	1.74
Brc1c(NC2=NCCN2)ccc2nccnc12	-4.57
Cc1ccsc1C(=CCCN1CCC[C@@H](C(=O)O)C1)c1sccc1C [Tiagabine hydrochloride]	5.98
CCCCCOC(=O)Nc1nc(=O)n([C@@H]2O[C@H](C)[C@@H](O)[C@H]2O)cc1F [Capecitabine]	3
OC(c1cc(C(F)(F)F)nc2c(C(F)(F)F)cccc12)C1CCCCN1 (stereo not given) [Mefloquine hydrochloride]	-13.3
COc1c(C)c2c(c(O)c1C/C=C(\C)CCC(=O)OCCN1CCOCC1)C(=O)OC2 [Mycophenolate mofetil]	3.73
C=CC(=O)N1CCC[C@@H](n2nc(-c3ccc(Oc4ccccc4)cc3)c3c(N)ncnc32)C1 [Ibrutinib]	3.06
Cc1cccc(CN2CCN(C(c3ccccc3)c3ccc(Cl)cc3)CC2)c1 (stereo not given) [Meclizine dihydrochloride]	-8.16
CC(C)c1nc(N(C)S(C)(=O)=O)nc(-c2ccc(F)cc2)c1/C=C/[C@@H](O)C[C@@H](O)CC(=O)O [Rosuvastatin calcium]	-3.11
Cc1cc2c(s1)Nc1ccccc1N=C2N1CCN(C)CC1 [Olanzapine]	-0.064
CCOC(=O)C1=C(C)NC(C)=C(C(=O)OC)C1c1cccc(Cl)c1Cl (stereo not given) [Felodipine]	9.85
Clc1ccccc1C(c1ccccc1)(c1ccccc1)n1ccnc1 [Clotrimazole]	4.06
COc1cc2ncnc(Nc3ccc(F)c(Cl)c3)c2cc1OCCCN1CCOCC1 [Iressa]	-2.19
COc1ccc(C[C@@H](C)NC[C@H](O)c2ccc(O)c(NC=O)c2)cc1 [Arformoterol tartrate]	-9.44
CC1CNc2c(cccc2S(=O)(=O)N[C@@H](CCCNC(=N)N)C(=O)N2CC[C@@H](C)C[C@@H]2C(=O)O)C1 (stereo not given in full) [Argatroban]	2.94
CCC(=O)O[C@]1(C(=O)SCF)[C@H](C)C[C@H]2[C@@H]3C[C@H](F)C4=CC(=O)C=C[C@]4(C)[C@@]3(F)[C@@H](O)C[C@@]21C [Fluticasone propionate]	-3.1
O=C1CCc2ccc(OCCCCN3CCN(c4cccc(Cl)c4Cl)CC3)cc2N1 [Aripiprazole]	-4.17
Nc1ncn([C@@H]2O[C@H](CO)[C@@H](O)[C@H]2O)c(=O)n1 [5-Azacytidine]	2.64

SMILES	startle response to 20-s acoustic pulses
NC(=O)c1ncn([C@@H]2O[C@H](CO)[C@@H](O)[C@H]2O)n1 [Ribavirin]	1.75
CC(CCc1ccc(O)cc1)NCCc1ccc(O)c(O)c1 (stereo not given) [Dobutamine hydrochloride]	2.42
COc1ccccc1Oc1c(NS(=O)(=O)c2ccc(C(C)(C)C)cc2)nc(-c2ncccn2)nc1OCCO [Bosentan]	6.71
Nc1nc(F)nc2c1ncn2[C@@H]1O[C@H](CO)[C@@H](O)[C@@H]1O [Fludarabine]	3.23
CC(C)[C@H]1CC[C@H](C(=O)N[C@H](Cc2ccccc2)C(=O)O)CC1 [Nateglinide]	3.57
Nc1nc2[nH]cc(CCc3ccc(C(=O)N[C@@H](CCC(=O)O)C(=O)O)cc3)c2c(=O)[nH]1 [Pemetrexed]	-4.56
CCc1ccc(CCOc2ccc(CC3SC(=O)NC3=O)cc2)nc1 (stereo not given) [Pioglitazone hydrochloride]	-3.21
Cc1ccc(NC(=O)c2ccc(CN3CCN(C)CC3)cc2)cc1Nc1nccc(-c2cccnc2)n1 [Imatinib mesylate]	5.5
CN1CC[C@@H](NC(=O)Nc2ccc(C#N)cc2)C[C@@H]1c1nc2ccccc2[nH]1	-5.85
C[C@@H](O[C@H]1OCCN(Cc2n[nH]c(=O)[nH]2)[C@H]1c1ccc(F)cc1)c1cc(C(F)(F)F)cc(C(F)(F)F)c1 [Aprepitant]	-6.92
O=C(O)CCCc1ccccc1 [Sodium 4-Phenylbutyrate]	-5.04
Nc1nc2c(ncn2COCCO)c(=O)[nH]1 [Acyclovir]	0.665
Nc1ncn([C@H]2C[C@H](O)[C@@H](CO)O2)c(=O)n1 [Decitabine]	-0.522
CC[C@H]1OC(=O)[C@H](C)[C@@H](O[C@H]2C[C@@](C)(OC)[C@@H](O)[C@H](C)O2)[C@H](C)[C@@H](O[C@@H]2O[C@H](C)C[C@H](N(C)C)[C@H]2O)[C@](C)(O)C[C@@H](C)CN(C)[C@H](C)[C@@H](O)[C@]1(C)O [Azithromycin]	2.64
C[C@]12CC[C@@H]3c4ccc(O)cc4C[C@@H](CCCCCCCCC[S+]([O-])CCCC(F)(F)C(F)(F)F)[C@H]3[C@@H]1CC[C@@H]2O (stereo not given in full)	0.769
CC/C(=C(\c1ccccc1)c1ccc(OCCN(C)C)cc1)c1ccccc1 [Tamoxifen citrate]	-0.535
CN1CCC[C@@H]1CCO[C@](C)(c1ccccc1)c1ccc(Cl)cc1 [Clemastine fumarate]	-7.67
CN(CCOc1ccc(NS(C)(=O)=O)cc1)CCc1ccc(NS(C)(=O)=O)cc1 [Dofetilide]	0.873
O=C(O)C[C@H](O)C[C@H](O)/C=C/c1c(C2CC2)nc2ccccc2c1-c1ccc(F)cc1 [Pitavastatin calcium]	1.52
CC(C)COCC(CN(Cc1ccccc1)c1ccccc1)N1CCCC1 (stereo not given) [Bepridil hydrochloride]	-5.17
